Several values for one entry are separate records, joined by “and”; a condition that tells them apart may be missing. Identical values can stand only once.
Key:
[1] = molecular target: T1, 3-phosphoinositide-dependent protein kinase 1 (Homo sapiens) (UniProt O15530); settings: at 0.1 µM;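 also: values are mean inhibition of PDK1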
T1 sequence (whole entry): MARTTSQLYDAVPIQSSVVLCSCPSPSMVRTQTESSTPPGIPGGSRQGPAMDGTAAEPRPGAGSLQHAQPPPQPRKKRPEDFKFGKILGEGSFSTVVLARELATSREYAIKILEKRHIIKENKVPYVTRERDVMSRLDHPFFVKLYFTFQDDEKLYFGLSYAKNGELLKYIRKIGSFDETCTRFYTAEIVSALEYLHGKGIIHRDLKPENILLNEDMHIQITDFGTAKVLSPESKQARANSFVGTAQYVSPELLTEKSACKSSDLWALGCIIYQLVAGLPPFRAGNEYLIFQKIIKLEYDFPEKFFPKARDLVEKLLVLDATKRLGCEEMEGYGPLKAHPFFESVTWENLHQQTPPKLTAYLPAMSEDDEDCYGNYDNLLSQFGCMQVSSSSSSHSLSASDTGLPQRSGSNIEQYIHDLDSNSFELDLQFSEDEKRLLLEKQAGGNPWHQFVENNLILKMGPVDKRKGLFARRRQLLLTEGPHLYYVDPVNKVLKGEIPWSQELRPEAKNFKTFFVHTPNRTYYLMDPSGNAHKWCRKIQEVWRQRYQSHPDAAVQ

[2] = molecular target: cAMP-dependent protein kinase catalytic subunit alpha (Homo sapiens) (UniProt P17612); settings: at 0.1 µM
[3] = molecular target: cAMP-dependent protein kinase catalytic subunit alpha (Homo sapiens) (UniProt P17612); settings: at 1 µM
[4] = molecular target: Protein kinase C alpha type (Homo sapiens) (UniProt P17252); settings: at 0.1 µM
[5] = molecular target: Protein kinase C alpha type (Homo sapiens) (UniProt P17252); settings: at 1 µM
[6] = molecular target: Protein kinase C beta type (Homo sapiens) (UniProt P05771); settings: at 0.1 µM
[7] = molecular target: Protein kinase C beta type (Homo sapiens) (UniProt P05771); settings: at 1 µM
[8] = molecular target: Protein kinase C eta type (Homo sapiens) (UniProt P24723); settings: at 0.1 µM
[9] = molecular target: Protein kinase C eta type (Homo sapiens) (UniProt P24723); settings: at 1 µM
[10] = molecular target: Protein kinase C gamma type (Homo sapiens) (UniProt P05129); settings: at 0.1 µM
[11] = molecular target: Protein kinase C gamma type (Homo sapiens) (UniProt P05129); settings: at 1 µM
[12] = molecular target: T2, Protein kinase C iota type (Homo sapiens) (UniProt P41743); settings: at 0.1 µM
T2 sequence (whole entry): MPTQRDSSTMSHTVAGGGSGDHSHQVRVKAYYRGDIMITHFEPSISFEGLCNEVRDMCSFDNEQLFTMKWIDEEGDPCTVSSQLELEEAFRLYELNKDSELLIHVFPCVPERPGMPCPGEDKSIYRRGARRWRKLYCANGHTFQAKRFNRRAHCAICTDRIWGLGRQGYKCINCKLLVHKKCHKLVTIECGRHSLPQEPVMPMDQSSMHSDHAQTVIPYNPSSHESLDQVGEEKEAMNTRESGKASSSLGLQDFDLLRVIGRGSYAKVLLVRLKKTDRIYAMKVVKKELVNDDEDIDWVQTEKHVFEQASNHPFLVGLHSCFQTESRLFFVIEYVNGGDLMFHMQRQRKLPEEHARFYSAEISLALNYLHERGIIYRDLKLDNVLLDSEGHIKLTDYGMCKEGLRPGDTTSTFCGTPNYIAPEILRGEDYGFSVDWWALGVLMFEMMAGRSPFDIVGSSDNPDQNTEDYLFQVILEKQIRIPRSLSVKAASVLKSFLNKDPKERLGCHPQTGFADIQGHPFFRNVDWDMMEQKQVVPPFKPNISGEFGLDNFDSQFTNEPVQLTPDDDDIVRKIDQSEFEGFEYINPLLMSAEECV

[13] = molecular target: T2, Protein kinase C iota type (Homo sapiens); settings: at 1 µM
[14] = molecular target: Protein kinase C theta type (Homo sapiens) (UniProt Q04759); settings: at 0.1 µM
[15] = molecular target: Protein kinase C theta type (Homo sapiens) (UniProt Q04759); settings: at 1 µM
[16] = molecular target: Protein kinase C beta type (Homo sapiens) (UniProt P05771); settings: at 0.1 µM; remark: listed apart in the source
[17] = molecular target: Protein kinase C beta type (Homo sapiens) (UniProt P05771); settings: at 1 µM; remark: listed apart in the source
[18] = molecular target: T3, Serine/threonine-protein kinase D1 (Homo sapiens) (UniProt Q15139); settings: at 0.1 µM
T3 sequence (whole entry): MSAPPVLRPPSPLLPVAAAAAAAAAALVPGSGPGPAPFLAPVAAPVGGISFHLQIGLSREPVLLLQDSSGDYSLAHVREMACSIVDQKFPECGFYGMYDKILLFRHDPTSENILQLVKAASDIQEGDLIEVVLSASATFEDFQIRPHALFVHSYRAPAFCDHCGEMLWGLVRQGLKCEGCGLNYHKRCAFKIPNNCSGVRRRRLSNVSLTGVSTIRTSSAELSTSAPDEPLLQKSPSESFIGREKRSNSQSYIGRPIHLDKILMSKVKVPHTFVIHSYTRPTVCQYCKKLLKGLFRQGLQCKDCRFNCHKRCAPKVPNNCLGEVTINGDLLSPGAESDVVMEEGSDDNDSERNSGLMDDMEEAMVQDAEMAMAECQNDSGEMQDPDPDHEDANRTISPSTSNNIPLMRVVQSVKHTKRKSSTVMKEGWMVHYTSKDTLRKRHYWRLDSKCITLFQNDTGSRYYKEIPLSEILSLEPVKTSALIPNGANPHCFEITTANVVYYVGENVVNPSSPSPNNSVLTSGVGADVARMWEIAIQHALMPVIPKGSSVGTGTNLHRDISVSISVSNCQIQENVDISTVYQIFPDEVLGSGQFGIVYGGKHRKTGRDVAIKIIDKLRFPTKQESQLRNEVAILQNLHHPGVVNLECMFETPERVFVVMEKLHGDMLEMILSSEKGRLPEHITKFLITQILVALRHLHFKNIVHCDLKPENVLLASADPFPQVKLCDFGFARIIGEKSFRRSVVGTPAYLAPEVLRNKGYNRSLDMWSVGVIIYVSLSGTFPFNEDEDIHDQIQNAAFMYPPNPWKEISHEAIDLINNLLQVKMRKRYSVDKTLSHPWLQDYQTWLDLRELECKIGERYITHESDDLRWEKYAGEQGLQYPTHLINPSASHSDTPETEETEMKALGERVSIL

[19] = molecular target: T3, Serine/threonine-protein kinase D1 (Homo sapiens); settings: at 1 µM
[20] = molecular target: T4, Serine/threonine-protein kinase D2 (Homo sapiens) (UniProt Q9BZL6); settings: at 0.1 µM;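 also: reported percent inhibition values are means, part of the GSK PKIS kinase panel screen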
T4 sequence (whole entry): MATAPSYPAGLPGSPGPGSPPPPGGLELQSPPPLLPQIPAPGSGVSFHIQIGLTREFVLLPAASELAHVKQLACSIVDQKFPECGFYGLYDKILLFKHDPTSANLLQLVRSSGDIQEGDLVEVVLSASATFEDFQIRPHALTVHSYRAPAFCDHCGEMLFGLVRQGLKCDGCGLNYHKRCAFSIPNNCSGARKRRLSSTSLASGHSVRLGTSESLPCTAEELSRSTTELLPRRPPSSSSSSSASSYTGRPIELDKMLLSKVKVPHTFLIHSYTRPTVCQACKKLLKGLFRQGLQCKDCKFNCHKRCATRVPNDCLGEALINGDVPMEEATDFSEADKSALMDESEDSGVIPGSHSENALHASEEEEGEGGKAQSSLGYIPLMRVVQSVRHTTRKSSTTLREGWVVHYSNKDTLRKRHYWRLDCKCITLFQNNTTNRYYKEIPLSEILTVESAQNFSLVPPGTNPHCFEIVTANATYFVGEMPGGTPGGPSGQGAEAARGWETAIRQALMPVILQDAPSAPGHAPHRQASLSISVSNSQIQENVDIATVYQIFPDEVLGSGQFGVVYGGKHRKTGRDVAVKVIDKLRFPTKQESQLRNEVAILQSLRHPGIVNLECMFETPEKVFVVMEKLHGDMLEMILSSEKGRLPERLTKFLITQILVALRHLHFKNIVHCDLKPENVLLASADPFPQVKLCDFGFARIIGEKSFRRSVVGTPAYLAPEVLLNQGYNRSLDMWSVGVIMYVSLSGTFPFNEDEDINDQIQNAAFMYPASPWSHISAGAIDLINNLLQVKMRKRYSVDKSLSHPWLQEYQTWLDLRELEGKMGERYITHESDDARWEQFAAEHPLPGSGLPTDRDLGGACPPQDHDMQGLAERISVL

Chain of Protein kinase C eta type (Homo sapiens) (P24723 whole entry): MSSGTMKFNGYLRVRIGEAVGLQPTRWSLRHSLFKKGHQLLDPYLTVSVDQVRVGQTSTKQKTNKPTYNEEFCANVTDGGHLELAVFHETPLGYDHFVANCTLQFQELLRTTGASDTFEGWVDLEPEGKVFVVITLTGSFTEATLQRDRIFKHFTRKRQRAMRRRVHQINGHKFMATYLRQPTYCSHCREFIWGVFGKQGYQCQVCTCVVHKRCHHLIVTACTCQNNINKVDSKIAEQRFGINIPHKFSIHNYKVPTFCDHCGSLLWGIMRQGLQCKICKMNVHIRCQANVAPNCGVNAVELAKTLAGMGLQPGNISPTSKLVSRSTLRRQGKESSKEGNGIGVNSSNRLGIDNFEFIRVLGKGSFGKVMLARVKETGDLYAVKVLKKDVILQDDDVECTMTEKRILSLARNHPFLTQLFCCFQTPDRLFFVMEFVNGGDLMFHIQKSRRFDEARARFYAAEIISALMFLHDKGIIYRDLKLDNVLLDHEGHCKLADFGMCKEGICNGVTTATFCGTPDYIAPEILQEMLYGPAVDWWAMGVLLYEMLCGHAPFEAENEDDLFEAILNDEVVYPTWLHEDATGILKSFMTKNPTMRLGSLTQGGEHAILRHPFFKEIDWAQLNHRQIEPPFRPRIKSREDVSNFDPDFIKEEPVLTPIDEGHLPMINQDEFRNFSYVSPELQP
Chain of Protein kinase C theta type (Homo sapiens) (Q04759 whole entry, looked up): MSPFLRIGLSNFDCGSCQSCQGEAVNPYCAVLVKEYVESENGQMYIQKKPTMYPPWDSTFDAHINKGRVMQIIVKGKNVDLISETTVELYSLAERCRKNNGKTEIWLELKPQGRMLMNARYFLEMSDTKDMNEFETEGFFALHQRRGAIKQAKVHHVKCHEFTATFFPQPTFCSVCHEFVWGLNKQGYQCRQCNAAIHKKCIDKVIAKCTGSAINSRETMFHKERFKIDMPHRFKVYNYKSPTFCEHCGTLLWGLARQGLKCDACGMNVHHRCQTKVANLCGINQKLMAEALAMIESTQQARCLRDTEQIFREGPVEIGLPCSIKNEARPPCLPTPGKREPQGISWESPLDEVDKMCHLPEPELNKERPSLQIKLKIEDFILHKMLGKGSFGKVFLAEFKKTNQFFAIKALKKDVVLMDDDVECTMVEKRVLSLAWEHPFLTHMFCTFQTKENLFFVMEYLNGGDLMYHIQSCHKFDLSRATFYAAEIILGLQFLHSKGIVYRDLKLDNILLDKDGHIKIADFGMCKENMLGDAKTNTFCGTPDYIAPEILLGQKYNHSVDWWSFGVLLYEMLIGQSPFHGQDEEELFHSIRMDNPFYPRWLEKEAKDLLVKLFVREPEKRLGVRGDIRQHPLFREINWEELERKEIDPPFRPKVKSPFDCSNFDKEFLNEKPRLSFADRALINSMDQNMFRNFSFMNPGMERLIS
Chain of Protein kinase C beta type (Homo sapiens) (P05771 2-671 limits assumed): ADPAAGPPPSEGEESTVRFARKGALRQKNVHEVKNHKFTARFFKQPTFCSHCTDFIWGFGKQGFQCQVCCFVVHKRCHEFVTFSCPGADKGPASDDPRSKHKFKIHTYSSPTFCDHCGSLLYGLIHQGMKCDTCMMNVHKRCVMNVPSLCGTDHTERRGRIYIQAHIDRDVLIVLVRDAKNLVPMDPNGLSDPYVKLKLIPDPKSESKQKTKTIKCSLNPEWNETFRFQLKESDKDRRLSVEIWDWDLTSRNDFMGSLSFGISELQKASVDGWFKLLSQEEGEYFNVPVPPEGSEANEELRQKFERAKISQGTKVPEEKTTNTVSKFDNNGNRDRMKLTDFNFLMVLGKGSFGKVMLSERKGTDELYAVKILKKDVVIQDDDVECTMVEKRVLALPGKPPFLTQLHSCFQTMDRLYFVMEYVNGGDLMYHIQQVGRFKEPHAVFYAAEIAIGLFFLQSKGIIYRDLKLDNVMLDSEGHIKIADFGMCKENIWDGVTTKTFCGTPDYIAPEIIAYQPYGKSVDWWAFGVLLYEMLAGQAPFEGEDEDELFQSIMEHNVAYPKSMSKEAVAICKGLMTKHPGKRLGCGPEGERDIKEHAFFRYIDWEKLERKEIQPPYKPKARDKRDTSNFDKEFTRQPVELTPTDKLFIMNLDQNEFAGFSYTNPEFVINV

Structure (SMILES) | inhibition [1] | inhibition [2] | inhibition [3] | inhibition [4] | inhibition [5] | inhibition [6] | inhibition [7] | inhibition [8] | inhibition [9] | inhibition [10] | inhibition [11] | inhibition [12] | inhibition [13] | inhibition [14] | inhibition [15] | inhibition [16] | inhibition [17] | inhibition [18] | inhibition [19] | inhibition [20]
CS(=O)(=O)CCNCc1ccc(-c2ccc3ncnc(Nc4ccc(OCc5cccc(C(F)(F)F)c5)cc4)c3c2)o1 | 0.06% | 1.97% | 4.62% | 1.05% | 2.11% | 1.32% | 0.08% | 6.28% | 4.9% | 2.65% | -0.26% | 2.37% | 2.7% | 2.36% | 5.13% | 1.56% | 3.15% | 4.62% | 6.2% | 5.3%
CCS(=O)(=O)c1ccc(OC)c(Nc2ncc(-c3cccc(C(C)=O)c3)o2)c1 | 0.17% | 1.47% | 1.88% | 0.74% | 0.95% | -0.44% | 3.77% | 3.76% | 3.11% | 2.68% | 1.69% | 1.79% | -0.79% | 2.27% | 3.34% | 1.16% | 1.89% | 2.32% | 2.22% | 2.04%
CN1CCN(Cc2ccc(-c3cc4ncnc(Nc5ccc(OCc6cccc(F)c6)c(Cl)c5)c4s3)o2)CC1 | 14.8% and 0.07% | 1.2% and 3.28% | 5.56% and 3.03% | 0.64% and 0.88% | 1.87% and 2.52% | -1.25% and 0.04% | 0.12% and 3.28% | 4.86% and 6.13% | 3.75% and 6.04% | 0.69% and 2.55% | 1.46% and 6.95% | 1.42% and 1.16% | 1.76% and 1.19% | 1.25% and 2.92% | 0.89% and 4.95% | 0.98% and 1.08% | 2.27% and 3.9% | 3.21% and 5.57% | 6.44% and 7.02% | 2.14% and 5.13%
Fc1ccc(Nc2nccc(-c3c(-c4ccc(C(F)(F)F)cc4)nn4ncccc34)n2)cc1F | 3.96% | 1.44% | 1.2% | 1.5% | 2.09% | -0.08% | -1.29% | 0.94% | 1.72% | 1.67% | 4.39% | 0.34% | 3.68% | 1.71% | 0.47% | 0.7% | 0.3% | 3.32% | 5.39% | 3.45%
CCCNc1cccc(-n2ncc3c(N/N=C/c4ccncc4)ncnc32)c1 | 1.19% | 1.59% | 3.62% | 0.98% | 1.45% | 1.35% | 5.99% | 2.17% | 2.92% | 1.35% | 5.49% | 3.86% | 12.5% | 1.36% | 2.98% | 3.39% | 3.89% | 2.19% | 1.22% | -2.37%
Fc1cccc(COc2ccc(Nc3ncncc3C#Cc3ccccc3)cc2Cl)c1 | 3.09% | 2.03% | 2.57% | 1.03% | 1.01% | 1.01% | 4.8% | 0.23% | 4.62% | 3.66% | 4.55% | 1.11% | 0.75% | 3.42% | 4.89% | 0.66% | 1.48% | 4.73% | 7.41% | 5.16%
